This passage reports outcome and AC50 results from PubChem BioAssay (EPA / NIEHS).

A short description of assay [1]: CCTE_Shafer_MEA_acute_per_burst_spike_number_mean: CCTE's Neural Acute Assay for Average Number of Spikes Per Burst, Shafer Lab (AID 2284015).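 Further: hits are decreases in mean spikes per burst versus baseline.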 The method in brief:
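Read-out: percent change in mean spikes per burst, each well's post-exposure 40-min recording versus its own 40-min baseline. Rat cortical cultures, DIV 13 or 15, compounds 0.03-40 uM; DMSO is negative control, loss-of-signal fitting.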

Assay [2] is described as follows: CCTE_Shafer_MEA_acute_interburst_interval_mean: CCTE's Neural Acute Assay for Mean Interburst Interval, Shafer Lab (AID 2284016).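 Further: percent change of mean interburst interval versus each well's own pre-dose baseline; curves fitted for decrease in interburst interval relative to DMSO.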 The procedure, abridged:
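Rat cortical cultures, DIV 13/15; 20 min equilibration, 40 min baseline, compound 0.03-40 uM, 40 min re-recording, 37 C. Spikes detected at 8x rms noise (300-5000 Hz band-pass). Endpoint: % change in interburst interval, fitted in loss direction vs DMSO.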

A short description of assay [3]: CCTE_Shafer_MEA_acute_burst_percentage_mean: CCTE's Neural Acute Assay for Percentage of Spikes in a Burst, Shafer Lab (AID 2284017).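 On AC50: curve fitted for loss of signal so potency reflects decreased burst percentage.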 The method in brief: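 Rat cortical cultures, DIV 13/15, 37 C. Spikes detected at 8x rms noise (300-5000 Hz band-pass). Burst spikes/total spikes averaged across electrodes per well; % change post- vs pre-treatment (40 min each), loss-of-signal fit vs DMSO.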

Assay [4] is described as follows: CCTE_Shafer_MEA_acute_burst_percentage_std: CCTE's Neural Acute Assay for Standard Deviation of Burst Percentage, Shafer Lab (AID 2284018).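 Further: fitted in the negative direction so actives lower burst percentage SD.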 The procedure, abridged: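 Primary rat cortical neurons on 16-electrode MEA wells were recorded 40 min at baseline (DIV 13 or 15), then 40 min after compound (0.03-40 uM), at 37 C. Well value is SD across electrodes of spikes-in-bursts/total spikes; endpoint is percent change, DMSO-referenced.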

Assay [5] in a line: CCTE_Shafer_MEA_acute_per_network_burst_spike_number_mean: CCTE's Neural Acute Assay for Average Number of Spikes in a Network Burst, Shafer Lab (AID 2284019). The procedure, abridged: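 Primary rat cortical neurons on 16-electrode MEA wells, DIV 13 or 15, 37 C; 40-min baseline then 40-min recording with compound (0.03-40 uM). Spikes per network burst (total spikes/number of bursts) expressed as percent change from baseline, DMSO reference.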

The nature of assay [6]: CCTE_Shafer_MEA_acute_per_network_burst_electrodes_number_mean: CCTE's Neural Acute Assay for Mean Number of Electrodes in a Network Burst, Shafer Lab (AID 2284021).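 Further: curves fitted for decreases only so hits reduce electrodes per burst.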 The method in brief:
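Rat primary cortical neurons on 16-electrode MEA wells were recorded 40 min at baseline on DIV 13 or 15, then 40 min after compound (0.03-40 uM), at 37 C. Value is percent change per well, fitted in loss direction versus DMSO.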

The nature of assay [7]: CCTE_Shafer_MEA_acute_network_burst_percentage: CCTE's Neural Acute Assay for Percentage of Network Bursts, Shafer Lab (AID 2284022).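 Further: curves fitted for loss so actives lower network burst percentage.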 The procedure, abridged: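 Primary rat cortical neurons on 16-electrode MEA wells, treated on DIV 13 or 15 with compound (0.03-40 uM); 40-min baseline and 40-min post-exposure recordings at 37 C. Value is percent change in spikes within network bursts versus baseline, DMSO negative control.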

Assay [8] is described as follows: CCTE_Shafer_MEA_acute_cross_correlation_area: CCTE's Neural Acute Assay for Area of Cross Correlation, Shafer Lab (AID 2284024).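 Further: area under pooled inter-electrode spike cross-correlation near zero lag as percent change from own baseline; curves fitted for loss of cross-correlation area so actives lower synchrony.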 The procedure, abridged: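 Primary rat cortical neurons on 48-well MEA plates (16 electrodes/well) were recorded 40 min at baseline on DIV 13 or 15, then 40 min with compound (0.03-40 uM) at 37 C; cross-correlation area expressed as percent change from baseline.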

The nature of assay [9]: CCTE_Shafer_MEA_acute_cross_correlation_HWHM: CCTE's Neural Acute Assay for Cross Correlation at Half Width at Half Maximum, Shafer Lab (AID 2284026).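 Further: spontaneous network firing of rat primary cortical neurons on multiwell microelectrode arrays; percent change per well from pre-dose baseline in spike cross-correlogram half width; hits are a decrease in cross-correlogram half width relative to DMSO.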 The method in brief:
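Primary rat cortical neurons on 16-electrode MEA wells; 40-min baseline on DIV 13 or 15, then 40-min recording with compound (0.03-40 uM) at 37 C. HWHM of spike cross-correlogram expressed as percent change from baseline per well, DMSO reference.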

Assay [10] in a line: CCTE_Shafer_MEA_acute_synchrony_index: CCTE's Neural Acute Assay for Synchrony, Shafer Lab (AID 2284027).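 Further: network synchrony index of spontaneous spiking in primary rat cortical neurons on MEAs; fitted for loss of signal so actives lower synchrony relative to DMSO.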 The procedure, abridged: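 Spontaneous firing of mature rat cortical networks is captured extracellularly on microelectrode arrays at 37 C, with wells needing ≥10 active electrodes. Each compound (0.03-40 uM) is judged by the change in synchrony index from baseline over 40 min.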

Assay [11] concerns the target Estrogen receptor (Homo sapiens) (UniProt P03372). Nature of the assay: CCTE_Deisenroth_AIME_384WELL_LUC_Active: CCTE's 384-well Estrogen Receptor Transactivation Assay with AIME metabolic competence (ERTA luciferase; metabolism positive), Deisenroth Lab (AID 2284030; active means hit-call score of the fitted dose curve at least 0.9, where 1 is the maximum). The procedure, abridged: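 Test chemicals (10-point series, 0.002 - 200 uM) were preincubated 2 hours with alginate-immobilized phenobarbital/beta-naphthoflavone-induced male Sprague Dawley rat liver S9; conditioned medium then went onto VM7Luc4E2 breast cells for 24 hour. Luciferase gain-of-signal fitted relative to 17beta-estradiol.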

For assay [12] the target is unchanged. In words: CCTE_Deisenroth_AIME_384WELL_LUC_Inactive: CCTE's 384-well Estrogen Receptor Transactivation Assay without AIME metabolic competence (ERTA luciferase; metabolism negative), Deisenroth Lab (AID 2284038; active means hit-call score of the fitted dose curve at least 0.9, where 1 is the maximum;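 further: hits raise estrogen receptor luciferase signal so potencies reflect agonists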). The method in brief: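 Chemicals (10-point series, 0.002 - 200 uM) were incubated 2 hours with alginate-water microsphere lids lacking S9, then the conditioned medium was transferred to VM7Luc4E2 breast cells for 24 hour. Luciferase induction was read by bioluminescence, fitted upward relative to 17beta-estradiol.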

Assay [13] in a line: CCTE_Deisenroth_AIME_384WELL_CTox_Active: Cytotoxicity Assessment (CTOX) in CCTE's 384-well Estrogen Receptor Transactivation Assay with AIME metabolic competence (metabolism positive), Deisenroth Lab (AID 2284037; active means hit-call score of the fitted dose curve at least 0.9, where 1 is the maximum;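 further: chemicals first conditioned 2 h by alginate-bound induced rat liver S9 before cells; activity means signal loss indicating cell death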). The procedure, abridged:
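VM7Luc4E2 breast cells received medium pre-incubated 2 h with chemical over alginate microspheres holding induced male Sprague Dawley rat liver S9; viability read 24 h later by protease-substrate fluorescence. Loss of signal, bidirectional fit, 0.002–200 uM.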

A short description of assay [14]: CCTE_Shafer_MEA_dev_firing_rate_mean: CCTE's Neural Network Formation Assay for Mean Firing Rate, Shafer Lab (AID 2284031).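 Further: AUC of well mean spike rate recorded on DIV 5 7 9 and 12.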 The procedure, abridged:
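Developing rat cortical networks on MEA plates undergo 12-day compound exposure. Firing frequency, averaged across active electrodes, is integrated as area under the curve over four recording days, referenced to DMSO.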

Assay [15] is described as follows: CCTE_Shafer_MEA_dev_per_burst_spike_percent: CCTE's Neural Network Formation Assay for Percent of Spikes in a Burst, Shafer Lab (AID 2284032). The method in brief:
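Rat primary cortical neurons on 16-electrode MEA wells, dosed from plating day 0 for 12 days with renewal on DIV 5 and 9; spikes-in-bursts percentage averaged over bursting electrodes, collapsed as AUC across days 5, 7, 9, 12; loss direction versus DMSO.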

Assay [16] is described as follows: CCTE_Deisenroth_AIME_384WELL_CTox_Inactive: Cytotoxicity Assessment (CTOX) in CCTE's 384-well Estrogen Receptor Transactivation Assay without AIME metabolic competence (metabolism negative), Deisenroth Lab (AID 2284039; active means hit-call score of the fitted dose curve at least 0.9, where 1 is the maximum;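 further: cell viability via live-cell protease substrate cleaved to fluorescent probe; cells exposed 24 h to medium preincubated 2 h with alginate-water beads without S9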). The procedure, abridged:
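Metabolism-negative arm: chemicals (10-point, 0.002 - 200 uM) preincubated 2 h with alginate-water lids, medium moved onto VM7Luc4E2 cells for 24 h. Fluorescent live-cell protease readout; bidirectional curve fit.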

SMILES strings stand for the structures. Records with an inconclusive call do not appear. Active and inactive are the calls of the source. How the source made its calls, unless noted: active means hit-call score of the fitted dose curve at least 0.9, where 1 is the maximum; inactive means score below 0.9.

Estrogen receptor (Homo sapiens), sequence (P03372 whole entry, looked up): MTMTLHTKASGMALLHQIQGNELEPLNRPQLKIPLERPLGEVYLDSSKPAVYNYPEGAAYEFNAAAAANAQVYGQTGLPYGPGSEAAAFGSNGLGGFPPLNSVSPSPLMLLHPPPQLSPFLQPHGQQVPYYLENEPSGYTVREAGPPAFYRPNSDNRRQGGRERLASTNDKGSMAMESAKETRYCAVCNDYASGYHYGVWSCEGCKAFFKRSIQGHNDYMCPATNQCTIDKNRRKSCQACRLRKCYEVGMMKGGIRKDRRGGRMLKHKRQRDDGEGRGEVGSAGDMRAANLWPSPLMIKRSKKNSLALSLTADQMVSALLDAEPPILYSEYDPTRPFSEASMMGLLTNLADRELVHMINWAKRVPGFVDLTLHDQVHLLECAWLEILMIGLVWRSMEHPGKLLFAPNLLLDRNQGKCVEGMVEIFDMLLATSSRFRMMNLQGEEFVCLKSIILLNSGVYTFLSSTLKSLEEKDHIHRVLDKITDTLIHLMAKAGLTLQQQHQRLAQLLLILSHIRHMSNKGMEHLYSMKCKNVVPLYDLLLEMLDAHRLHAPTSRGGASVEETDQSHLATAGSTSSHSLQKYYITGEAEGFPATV

For the compound `NCC1(Cc2noc(=O)[nH]2)CCCCC1`, the compound was classed as inactive in assay [1], in [2], in assay [3], in assay [4], in assay [5] and in [6]. For the same compound, the compound was classed as inactive in [7], in assay [8], in assay [9] and in assay [10].
As to `Nc1ccccc1N`, the compound was called inactive in assay [1], in [2], in assay [3], in [4], in [5] and in [6]. Also, the compound was classed as inactive in [7], in assay [8], in [9] and in assay [10].
On to `Clc1cc(Cl)c(Cl)cc1Cl`, for which the compound was called inactive in assay [1], in assay [2], in assay [3], in [4], in [5] and in assay [6]. Further, the compound was called inactive in assay [7], in [8], in [9], in assay [10], in assay [11] and in [12].
Take `Cc1ccc2ncccc2c1`: the call in [1], in assay [2], in assay [3], in assay [4], in [5] and in [6] was inactive. Besides, the compound was called inactive in [7], in [8], in assay [9], in assay [10], in [11] and in [13]. The outcome in [12] was inactive.
In the case of `CN[C@H]1CC[C@@H](c2ccc(Cl)c(Cl)c2)c2ccc(S(N)(=O)=O)cc21`, the AC50 – broadly, the concentration at which the activity in the assay is half-maximal – in assay [1] is 20 µM (active); in assay [3] it was 31.6 µM (active); in assay [6] it was 29.9 µM (active); in assay [7], 31 µM (active); in [10], 32 µM (active). Besides, the outcome in [2], in assay [4], in assay [5], in assay [8] and in assay [9] was inactive.
Take `COc1ccc2c(c1)c(CC(=O)O)c(C)n2C(=O)c1ccc(Cl)cc1`: the compound was classed as inactive in assay [1], in assay [2], in assay [3], in [4], in assay [5] and in assay [6]. Further, the result in [7], in assay [8], in [9] and in [10] was inactive.
In the case of `NS(=O)(=O)c1cc2c(cc1Cl)NCNS2(=O)=O`, the compound was called inactive in assay [1], in assay [2], in assay [3], in assay [4], in [5] and in assay [6]. Also, the compound was classed as inactive in [7], in assay [8], in assay [9] and in assay [10].
`COc1ccc(S(=O)(=O)N2C(=O)[C@@](c3ccccc3OC)(N3C[C@H](O)C[C@H]3C(=O)N(C)C)c3cc(Cl)ccc32)c(OC)c1`: the compound was called inactive in [1], in assay [2], in assay [3], in assay [4], in assay [5] and in assay [6]. Further, the call in [7], in assay [8], in assay [9] and in [10] was inactive.
As for `C=CCc1ccc(O)c(OC)c1`, the compound was classed as inactive in [1], in assay [2], in assay [3], in [4], in assay [5] and in assay [6]. Besides, the call in [8], in assay [9], in assay [11], in assay [14], in assay [15] and in [13] was inactive. The compound was classed as inactive in assay [12] and in assay [16]. The concentration at half-maximal activity (AC50) in assay [7] was 31.1 µM (active); in assay [10], 20 µM (active).
